Results as given in PubChem BioAssay AID2130 (The Scripps Research Institute Molecular Screening Center, 2009).
In all, about 320,000 compounds went through this assay and about 1,700 (0.53%) were called active. This is one part of a sample in which actives are shown more often than they occur.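 How the source made its calls: active means inhibition above the campaign mean of all compounds plus 3 SD (cut at about 26% in these data); inactive means the rest.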

Each compound was assayed against Protein phosphatase methylesterase 1 (Homo sapiens) (UniProt Q9Y570) (assay: human PME-1 methylesterase blockers – biochemical, fluorescence polarization, FP-Rh probe, HTS, primary screen (AID 2130;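 further: competitive labeling of PME-1 active site by serine hydrolase directed probe; 0% = PME-1 with DMSO and 100% = wells lacking PME-1 enzyme; inhibitors block probe labeling so polarization falls and inhibition rises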)). Details: recombinant PME-1, FP-Rh probe fluorescence polarization; at 5.9 µM; hits give high values.
Chain of Protein phosphatase methylesterase 1 (Homo sapiens) (Q9Y570 whole entry, looked up): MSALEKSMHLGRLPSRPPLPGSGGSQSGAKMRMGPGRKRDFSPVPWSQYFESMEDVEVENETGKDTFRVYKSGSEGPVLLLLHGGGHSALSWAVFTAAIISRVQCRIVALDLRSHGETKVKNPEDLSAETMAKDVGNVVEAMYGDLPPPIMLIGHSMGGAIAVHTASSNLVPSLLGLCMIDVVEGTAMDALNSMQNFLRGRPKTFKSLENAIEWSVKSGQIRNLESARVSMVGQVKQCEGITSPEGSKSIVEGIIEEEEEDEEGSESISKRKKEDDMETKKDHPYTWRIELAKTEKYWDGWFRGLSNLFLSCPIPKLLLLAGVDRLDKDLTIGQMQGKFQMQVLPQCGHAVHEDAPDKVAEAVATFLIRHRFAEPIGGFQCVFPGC

inhibition, inactive:
Cc1ccc(C2Nc3cccc4cccc(c34)N2)cc1 1.72%
CC(=O)Nc1nc(C)c(-c2csc(Nc3ccc(S(N)(=O)=O)cc3)n2)s1 -2.64%
CCOC12CC(C)(C)CC(C)(CC3=C1C(=O)CC(C)(C)C3)C2 (configuration not stated) 2.34%
CCN1CCN(C(=O)Cn2nc(C)n3c(cc4c(OC)cccc43)c2=O)CC1 -4.63%
O=C(CN1C(=O)NC2(CCCCC2)C1=O)NCCc1c[nH]c2ccccc12 1.73%
O=S(=O)(NCCc1ccc(Cl)cc1)c1cccs1 6.08%
O=S(=O)(NC1CCCC1)c1ccc(-n2cnnn2)cc1 -6.91%
COc1ccc(C(=O)CC(=O)C(=O)Nc2cc([N+](=O)[O-])ccc2OC)cc1 -2.97%
Cc1ccc(S(=O)(=O)n2cnc3ccccc32)c(C)c1 -0.58%
CCc1nnc(NC(=O)CSc2nc(SC)ns2)s1 -0.14%
O=C(NCCCN1CCCCC1)C1CC(=O)N(CCc2ccccc2)C1 (configuration not stated) 0.2%
CCOC(=O)c1c(C)oc2ccc(OCC(=O)N(CC)CC)cc12 -5.01%
COc1cccc(C(=O)Nc2nnc(S(=O)(=O)N3CCCCC3)s2)c1 -0.5%
CCNC(=S)N(CCN(CC)CC)Cc1cc2cc3c(cc2[nH]c1=O)OCO3 -3.38%
N#Cc1c(C(F)(F)F)cc(-c2cccs2)nc1N1CCCCC1 2.44%
COCCN(C(=S)Nc1cccc(Cl)c1C)C(C)c1ccco1 (configuration not stated) -13.2%
CCN(CC)C(=O)CSC(Nc1cccc(F)c1)=C(C#N)C#N -5.27%
CCOc1[nH]n(-c2ccc(Cl)cc2)c(=O)c1C=Nc1ccc(O)cc1 14.7%
CC(=O)N1CCc2c(sc(NC(=O)CCS(=O)(=O)c3ccccc3)c2C#N)C1 -1.35%
CC(=O)Nc1ccc(S(=O)(=O)N2CCC(C(=O)N[C@@H](Cc3ccccc3)C(=O)O)CC2)cc1 -6.81%
CCCCN(CCCC)CCNC(=O)CN1C(=O)COc2ccc(S(=O)(=O)N3CCOCC3)cc21 -2.01%
CCc1noc(C)c1C(=O)Nc1nc2ccc(OC)cc2s1 2.67%
O=C(NCCc1c[nH]c2ccccc12)c1cccc(Br)c1 4.14%
Nc1c(N(Cc2ccco2)C(=O)c2cccc(F)c2)c(=O)[nH]c(=O)n1Cc1ccccc1 3.17%
COc1cc(OC)cc(C(=O)NNC(=O)CCOc2ccccc2OC)c1 -2.05%
Cc1cc(OCC(=O)NCC(O)c2ccccc2)c2c(C)c(C)c(=O)oc2c1 (configuration not stated) 1.37%
CCCCCCC(=O)Nc1nc(C)c(-c2csc(Nc3cc(Cl)ccc3OC)n2)s1 13.6%
Cc1cccc(Nc2nc(-c3ccccc3)cs2)n1 9.05%
COC(=O)C1=C(C)NC(=S)NC1c1ccc(OCC(=O)N2CC(C)OC(C)C2)c(OC)c1 (configuration not stated) 4.05%
Oc1ccc(N=Cc2sc3ccccc3c2Cl)cc1 14.5%
COC/C=C/C1=CC2=CC(=O)C(C)(OC(=O)CCC(=O)OC)C(=O)C2=CO1 (configuration not stated) -1.35%
Nc1nonc1-n1nnc(C(=O)N/N=C/C2CCCCC2)c1-c1ccccc1 2.24%
O=C(NCc1ccc(Cl)cc1)C1CCN(S(=O)(=O)c2cccs2)CC1 11.3%
Cc1ccc(Cl)c(OCC(=O)N2CCc3ccccc3C2)c1 2.04%
COc1ccnc(Oc2ccccc2)c1-c1ncn[nH]1 3.26%
COc1cccc(N2CCN(CC(=O)Nc3ccnn3C3CCCC3)CC2)c1 0.47%
COc1cccc(/C=N/Nc2cc(C)nc(-c3ccccc3O)n2)c1O 23.9%
FC(F)(F)c1nc(-c2ccccc2)ncc1-c1nnnn1-c1ccccc1 -1.36%
Clc1ccc(Nc2nc(-c3cccs3)cs2)nc1 14.9%
Cc1cc(C)c2nc3nc(C)cc(C)c3c(N)c2c1 -3.32%
O=S(=O)(Nc1ccccc1Cl)c1cccc2nsnc12 -1.38%
Cc1cccc(C)c1NC(=S)N1CCCCCC1 -3.93%
COc1ccccc1-c1c(C)nn2c(C)c(C(C)=O)cnc12 -0.93%
Cc1cc(=O)oc2cc(NC(=O)C3CC(=O)N(Cc4ccccc4)C3)ccc12 (configuration not stated) 7.03%

inhibition, active:
O=c1[nH]n(-c2ccc([N+](=O)[O-])cc2)c(=O)c2ccccc12 26.6%
CCOc1ccc2nc(Nc3nc4ccc(NC(C)=O)cc4s3)sc2c1 50.7%
CC(=O)c1c(C)n(-c2ccc(N(C)C)cc2)c2ccc(OCC(N)=O)cc12 26.2%
COc1ccc(/C=N/Nc2ncnc3sc4c(c23)CCCC4)cc1O 29.7%
COc1ccc2nc(Nc3nc4cc5c(cc4s3)OCCO5)sc2c1 92.8%
Cc1ccc(Nc2nc(-c3ccc(O)cc3O)cs2)nc1 29%
Cc1[nH]c2c(C(=O)N3CCCC(CCC(=O)NCc4ccccc4F)C3)cccc2c1C (configuration not stated) 28.6%
C=CCCC(=O)Nc1nc(C)c(-c2csc(Nc3ccc(Cl)cc3)n2)s1 28.8%
